High-throughput results: PubChem BioAssay, National Center for Advancing Translational Sciences (NCATS)
HT1080 IDH1KD tx = kills HT-1080 cells with IDH1 knockdown; HT-1080 IDH1 knockdown viability, ATP luminescence, 48 h; Potency, µM (series often up to 46.1 µM), usual class: cytotoxic; 2% of 360,000 active; AID 686971
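Using the IDH1-knockdown HT-1080 line run in the same batch and compound series as the NT line, viability after 48 h at 37 °C was determined by CellTiter-Glo luminescence and expressed as % activity.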
KB-V1 cytotox = KB-V1 MDR subline cytotoxicity; KB-V1 MDR cells viability, CellTiter-Glo, 72 h; Potency, µM (highest dose often 46.1 µM), actives largely listed as cytotoxic; 3.4% of 400,000 active; note: nearly all actives have a fitted effect of over 60% in size
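Readout: CellTiter-Glo luminescence, 10 min after addition. Cells: KB-V1 MDR subline, 72 h at 37 degrees C with compound. Analysis: corrected, normalized data fitted to concentration-effect curves.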
HT1080-NT tox = kills 2HG-producing HT-1080-NT fibrosarcoma cells; HT-1080-NT fibrosarcoma viability, CellTiter-Glo ATP luminescence, 48 h; Potency, µM (highest dose often 46.1 µM), hits mostly cytotoxic; 1.6% of 360,000 active; AID 686970;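 note: NT is the 2HG producing partner of a matched IDH1 knockdown line; nearly all actives have a fitted effect of over 55% in size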
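Fibrosarcoma NT cells, 750 per well in 5% FBS RPMI, were exposed to compound for 48 hours. Viability: CellTiter-Glo luminescence.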
KB-3-1 tox = kills parental KB-3-1 adenocarcinoma cells. 1.4% of 400,000 active. AID 1347075. KB-3-1 viability, CellTiter-Glo ATP luminescence, 72 h. Potency, µM (series often up to 46.1 µM), hits mostly cytotoxic; note: nearly all actives have a fitted effect of over 60% in size
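KB-3-1 parental drug-naive adenocarcinoma cells in DMEM/10% FBS, incubated 72 h at 37 C with pin-transferred compounds across a concentration series. Viability by CellTiter-Glo luminescence; concentration-response curves fitted after normalization.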
Large screens that a line does not name were inactive; ! = repeats disagree. Only some compounds are listed: those with a hit (about 5.7% of all), similar ones and a draw of the others. Calls come from the whole dose curve; as a rule, active = well fitted curve in the direction sought with a large enough effect; inconclusive = small, poorly fitted or top-dose-only effect, or another doubt; inactive = no such curve, though single readings can be large; an effect the other way counts as inactive or inconclusive.

COc1ccccc1N1CCN(c2ccc(=O)n(CC(=O)O)n2)CC1	none (no result: HT1080 IDH1KD tx, HT1080-NT tox)
C=CCn1c(SCC(=O)N2CCN(c3ccccc3)CC2)nnc1-c1ccco1	KB-V1 cytotox 13µM
Cc1nc2ccccc2n1CC(O)COc1ccc(Br)cc1 (configuration not stated)	KB-V1 cytotox 13µM, KB-3-1 tox inconclusive
CC(=O)Nc1ccc(C(=O)OCC(=O)N(c2ccccc2)C2CCS(=O)(=O)C2)cc1 (configuration not stated)	none
O=C(NC(=S)NNC(=O)c1ccccc1O)c1ccc(F)cc1	HT1080 IDH1KD tx inconclusive, HT1080-NT tox inconclusive, KB-3-1 tox inconclusive
CC(C)c1ccc(OCC(=O)NCC(c2ccc(Cl)cc2)N2CCOCC2)cc1 (configuration not stated)	none (no result: HT1080 IDH1KD tx, HT1080-NT tox)
O=C(CCNS(=O)(=O)c1ccc(OC(F)(F)F)cc1)N1CCCC1	none
COc1ccc(C(=O)N=C2CCC(C#N)=C3c4cc(OC)c(OC)cc4CCN23)cc1	KB-V1 cytotox 12µM, KB-3-1 tox inconclusive
CCn1c2ccccc2c2cc(NC(=O)c3cccc([N+](=O)[O-])c3)ccc21	HT1080 IDH1KD tx inconclusive, HT1080-NT tox inconclusive
COc1ccc(OC)c(CNC(=O)C2CCCCN2S(=O)(=O)c2ccc(F)cc2)c1 (configuration not stated)	KB-V1 cytotox inconclusive (no result: HT1080 IDH1KD tx, HT1080-NT tox)
CN1CCCN(C(c2ccccc2)c2ccc(Cl)cc2)CC1 (configuration not stated)	HT1080 IDH1KD tx 18µM, HT1080-NT tox 18µM
Cc1ccc(CN2CC(C(=O)N3CCN(S(=O)(=O)c4ccc(C)cc4C)CC3)CC2=O)cc1 (configuration not stated)	KB-V1 cytotox 16.4µM
COc1ccc2oc(=O)c(C(=O)NCc3ccc(C)cc3)cc2c1	HT1080-NT tox inconclusive
CCOc1ccc(CC(=O)Nc2ccc3nc(N4CCCCC4)cc(C)c3c2)cc1OCC	none (no result: HT1080 IDH1KD tx, HT1080-NT tox)
O=C(NCc1ccco1)c1noc2c1CCCC2	HT1080 IDH1KD tx inconclusive, HT1080-NT tox inconclusive
O=Cc1s/c(=N\S(=O)(=O)c2ccccc2)n(CCCCl)c1Cl	HT1080 IDH1KD tx 7.31µM, HT1080-NT tox 7.31µM, KB-3-1 tox inconclusive
COC(=O)[C@@]1(Sc2ccc(C)cc2)CC(=O)N(c2ccccc2)[C@@H]1c1ccccc1	HT1080 IDH1KD tx inconclusive, KB-V1 cytotox 16µM, HT1080-NT tox inconclusive, KB-3-1 tox inconclusive
Cc1ccc(NS(=O)(=O)c2cc(NC(=O)C(C)Oc3ccccc3)ccc2C)c(C)c1 (configuration not stated)	HT1080 IDH1KD tx inconclusive, KB-V1 cytotox 18.4µM, KB-3-1 tox inconclusive
CC(=O)/C=C/n1c(=S)oc2ccccc21	HT1080 IDH1KD tx 5.17µM, KB-V1 cytotox 16.4µM, HT1080-NT tox 5.17µM, KB-3-1 tox inconclusive
COc1ccc(CC(=O)NNC2=Nc3cccc4cccc2c34)cc1OC	none
Cc1nc2cc(NC(=O)c3ccc(Cl)cc3)ccc2n1C	none
NNC(=O)/C(=C\c1ccco1)NC(=O)c1ccco1	HT1080 IDH1KD tx inconclusive, HT1080-NT tox 15µM
CN(Cc1ccc(OCC(O)CN(C)Cc2ccccc2)cc1)Cc1nccn1C (configuration not stated)	none
CCCOC(=O)CSc1nnc2ccc3ccccc3n12	none (no result: HT1080 IDH1KD tx, HT1080-NT tox)
Cc1ccc2nc(-c3ccccc3)cc(C(=O)N(C)CC(=O)Nc3ccccc3Br)c2c1	HT1080 IDH1KD tx inconclusive, KB-V1 cytotox 20.6µM, HT1080-NT tox inconclusive, KB-3-1 tox inconclusive
CCC(=O)N1CCCc2cc(S(=O)(=O)N3CCC(C(=O)Nc4ccc(F)c(F)c4)CC3)ccc21	none (no result: HT1080 IDH1KD tx, HT1080-NT tox)
O=[N+]([O-])c1ccccc1S(=O)c1ccccc1[N+](=O)[O-]	HT1080 IDH1KD tx inconclusive, KB-V1 cytotox inconclusive, HT1080-NT tox 20.6µM, KB-3-1 tox inconclusive
CC(C)CCN1CC(O)=C(c2nc3ccccc3[nH]2)C1=N	KB-V1 cytotox 10.3µM
CCc1ccc(O)c(N=Cc2cccc(C)c2O)c1	HT1080 IDH1KD tx inconclusive, HT1080-NT tox inconclusive
Cc1cc(Cl)c(S(=O)(=O)NC2CCCC2)cc1OCC(=O)NC1CCCCC1	HT1080 IDH1KD tx 20µM, KB-3-1 tox inconclusive
COc1ccc(CN(Cc2ccccc2)C(=O)CN2CCN(C)CC2)cc1COc1ccc(NC(C)=O)cc1	none (no result: KB-V1 cytotox, KB-3-1 tox)
CCn1c2ccccc2c2cc(NC(=O)CN(C)CC(=O)Nc3ccc(N4CCOCC4)cc3)ccc21	HT1080 IDH1KD tx 25.9µM, KB-V1 cytotox inconclusive, KB-3-1 tox inconclusive
CCCCCCCCN1C(=O)[C@H](CC(=O)NCc2ccccc2)C[C@@]2(C(=O)OC)CC(C)(C)CC=C12	HT1080 IDH1KD tx inconclusive, KB-V1 cytotox 18µM, HT1080-NT tox inconclusive, KB-3-1 tox inconclusive
Cc1cc(C(=O)CCl)c(C)n1CCc1ccccc1	HT1080 IDH1KD tx inconclusive, KB-V1 cytotox inconclusive, HT1080-NT tox 13µM, KB-3-1 tox inconclusive
CC(C)(C)C1C/C(=C/c2ccccn2)C(=O)/C(=C/c2ccccn2)C1 (configuration not stated)	HT1080 IDH1KD tx 0.651µM, KB-V1 cytotox inconclusive, HT1080-NT tox 0.731µM, KB-3-1 tox inconclusive
N#Cc1ccccc1OCC(=O)N1CCN(c2ccccc2F)CC1	none (no result: HT1080 IDH1KD tx, HT1080-NT tox)
Cn1cc([N+](=O)[O-])c(C(=O)Nc2cc(Oc3ccccc3)cc([N+](=O)[O-])c2)n1	HT1080 IDH1KD tx 6.5µM, KB-V1 cytotox inconclusive, HT1080-NT tox 18µM, KB-3-1 tox inconclusive
CCN(CC)c1ccc(S(=O)(=O)N2CCOCC2)cc1NC(=O)CN1CCN(Cc2ccccc2)CC1	none
CCNC(=S)NNC(=O)c1ccccc1OC(F)F	none
CCCN1CCN(CCCNC(=O)c2ccc3c(c2)sc2nc(-c4ccc(OCC)cc4)cn23)CC1	KB-V1 cytotox inconclusive, KB-3-1 tox 18.4µM (no result: HT1080 IDH1KD tx, HT1080-NT tox)
COc1ccc(-c2ccc3oc(-c4ccsc4)cc(=O)c3c2)cn1	none
Cc1ccc2[nH]c3c(c2c1)CCCC3NC(=O)CCl (configuration not stated)	HT1080 IDH1KD tx 9.2µM, KB-V1 cytotox inconclusive, HT1080-NT tox 1.3µM
CCOC(=O)C1CCCN(C(=O)c2ccc3nc(-c4cccc(OC)c4)oc3c2)C1 (configuration not stated)	HT1080 IDH1KD tx 6.51µM, HT1080-NT tox inconclusive, KB-3-1 tox 5.8µM
CN(CC(=O)Nc1cccc(F)c1)C(=O)c1cccc2ccccc12	KB-V1 cytotox 18µM
CCOC(=O)c1ccc(/C=C2/C=C(c3ccccc3)N(c3ccc(Cl)c(C(=O)O)c3)C2=O)cc1	HT1080 IDH1KD tx 9.2µM, HT1080-NT tox 26µM, KB-3-1 tox inconclusive
Cc1ccccc1C(=O)NC(CC(C)C)C(=O)NCC(C)(C)N1CCOCC1 (configuration not stated)	KB-V1 cytotox 23µM
CCOc1ccc(NC(=O)CSc2nnc(-c3ccncc3)n2-c2ccccc2)cc1	none (no result: HT1080 IDH1KD tx, HT1080-NT tox)
CCc1ccccc1NC(=O)CSc1nc2c(oc3ccccc32)c(=O)n1C	none (no result: HT1080 IDH1KD tx, HT1080-NT tox)
CCn1c(/C=C/N(C)c2ccccc2)[n+](CC)c2ccc(Cl)cc21	HT1080-NT tox 7.08µM, KB-3-1 tox 5.17µM
COc1cc2c(cc1OC)CN(c1nc(CN3CCCC3)nc3sc(C)c(C)c13)CC2	HT1080 IDH1KD tx inconclusive, HT1080-NT tox 14.6µM
Cc1c(C(=O)Nc2ccc(C(=O)Nc3ccccc3)cc2)cccc1[N+](=O)[O-]	KB-V1 cytotox inconclusive
CCCOc1cccc(C2c3c(oc4cc(C)c(C)cc4c3=O)C(=O)N2CCCN2CCOCC2)c1 (configuration not stated)	KB-3-1 tox inconclusive (no result: HT1080 IDH1KD tx, HT1080-NT tox)
CC1Cn2c(C(=O)NCc3cccc(Br)c3)cc3cccc(c32)S1 (configuration not stated)	none (no result: HT1080 IDH1KD tx, HT1080-NT tox)
Cc1nn(C(=O)c2cccc([N+](=O)[O-])c2C)c(C)c1S(=O)(=O)N1CCOCC1	none (no result: HT1080 IDH1KD tx, HT1080-NT tox)
CCCc1cc(C(=O)NNC(=S)Nc2cccc(C)c2)cs1	KB-V1 cytotox 15µM
